Source: PubChem BioAssay
IL1B secr inh = blocks inflammasome-driven IL-1 beta release. AID 743279. hit rate 4.7% among 360,000. activity change, % at 57.5 µM. THP-1 LPS/ATP IL-1B secretion, AlphaLISA, 16 h; hits give low values; in the data active means activity change below about -50%; inconclusive means mostly about -30% to -49%
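THP-1 cells pretreated 1 hr with compounds (up to 57.5 uM final), then stimulated with LPS (250 ng/mL final) plus ATP (1.25 mM final); secreted IL-1B measured by AlphaLISA after 16 hr, decreased signal indicating inhibition.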
Gal4-VP16 FLuc = counter-screen for ROR gamma inhibitors: Gal4-VP16 reporter; AID 2546; Potency, µM (titrated, usually from 53.6 µM), inactives show at the highest dose activity, negative = inhibition, most hits filed as inhibitors; hit rate 3.5% among 310,000; Drosophila S2 Gal4-VP16 UAS-luciferase, luminescence, 20 h;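 further: Gal4-VP16 expression switched on by copper sulfate through the metallothionein promoter; potency means the concentration at half of the fitted maximal effect; nearly all actives have a fitted effect of over 50% in size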
TDP1 cell noCPT = qHTS for Inhibitors of human tyrosyl-DNA phosphodiesterase 1 (TDP1): qHTS in cells in absence of CPT. DT40 Tdp1-/- hTDP1 cells, no CPT, ATP luminescence, 48 h. Potency, µM (doses to about 46.2 µM), for the others: at the highest dose activity change, negative = growth inhibition, usual class: inhibitors. hit rate 15% among 420,000. AID 686978, 2013; further: potency means the concentration at half of the fitted maximal effect; nearly all actives have a fitted effect of over 55% in size
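Cells were dispensed at 400 per well, compounds added by pin tool, plates incubated ≥48 hr at 37 °C, then CellTiter-Glo added for 30 min at room temperature before luminescence reading. Line: DT40 Tdp1-/- complemented with hTDP1; camptothecin omitted.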
RORg inh = ROR gamma (mouse) transcription inhibition. AID 2551. Drosophila S2 Gal4-RORgamma UAS-luciferase reporter, 20 h. P51450. hit rate 5.4% among 310,000. Potency, µM (highest dose often 53.6 µM), for inactives: top-dose activity change, negative = inhibition, actives largely listed as inhibitors; further: potency means the concentration at half of the fitted maximal effect; nearly all actives have a fitted effect of over 60% in size
Target sequence (P51450 whole entry, looked up, the tested form may be a part): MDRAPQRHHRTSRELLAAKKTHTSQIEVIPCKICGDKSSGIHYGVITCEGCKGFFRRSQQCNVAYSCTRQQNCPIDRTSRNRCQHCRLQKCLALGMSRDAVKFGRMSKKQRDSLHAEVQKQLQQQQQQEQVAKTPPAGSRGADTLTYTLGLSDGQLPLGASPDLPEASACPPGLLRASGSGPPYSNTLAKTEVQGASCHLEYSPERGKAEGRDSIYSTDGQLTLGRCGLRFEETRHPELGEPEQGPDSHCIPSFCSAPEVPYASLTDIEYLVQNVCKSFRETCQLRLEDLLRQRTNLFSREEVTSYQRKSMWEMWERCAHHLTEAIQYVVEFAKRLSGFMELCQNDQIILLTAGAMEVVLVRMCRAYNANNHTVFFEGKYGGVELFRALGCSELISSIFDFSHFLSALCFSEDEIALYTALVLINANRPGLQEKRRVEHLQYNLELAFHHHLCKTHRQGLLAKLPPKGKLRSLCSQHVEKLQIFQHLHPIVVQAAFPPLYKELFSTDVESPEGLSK
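ROR gamma transcriptional activity was tracked as Gal4-UAS luciferase output in stably transfected Drosophila Schneider cells, with compound added 1 hr before 700 uM copper sulfate induction and a 20 hr ambient-temperature incubation.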
TDP1 cell CPT = DT40-hTDP1 cell growth loss with CPT; chicken DT40 Tdp1-/-;hTDP1 cells + 20 nM CPT, ATP luminescence, 48 h; Potency, µM (highest dose often 46.2 µM), without a hit: at the highest dose activity change, negative = growth inhibition, actives largely listed as inhibitors; hit rate 12% among 420,000; further: potency means the concentration at half of the fitted maximal effect; nearly all actives have a fitted effect of over 55% in size
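Chicken DT40 Tdp1-/- cells complemented with human TDP1, 400 cells/well, exposed to compounds plus 20 nM camptothecin for at least 48 h at 37 C; viability read as ATP content by CellTiter-Glo luminescence.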
LDHA inh = LDHA (human) enzyme inhibition; purified LDHA, NADH/diaphorase-resazurin fluorescence; hits give low values; activity change, % (values are at about 110 or 230 µM); hit rate 0.15% among 480,000; in the data active means activity change below about -30%; inconclusive means mostly about -25% to -30%;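 further: plate controls were DMSO wells for no effect and wells without enzyme for full effect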
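Remaining NADH was detected by diaphorase (0.133 mg/mL) converting 37 µM resazurin to fluorescent resorufin, read at 0 and 20 minutes. The preceding 5-minute room-temperature reaction used 2 nM LDHA, 0.2 mM sodium pyruvate and 0.06 mM NADH at pH 7.4.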
Active calls of the source: *; ? = inconclusive; . = no result given; ! = not confirmed by another sample; [ ] = dose if it differs, or a comment. Sampled rows, rich in hits. Any-hit rate of the full collection: about 18%. Unless noted, the call rests on the fitted dose curve; in most records, active means well fitted curve in the direction sought with a large enough effect; inconclusive means small, poorly fitted or top-dose-only effect, or another doubt; inactive means no such curve, though single readings can be large; an effect the other way counts as inactive or inconclusive. Unless noted, on the % scale 0 is the no-effect control and ±100 the full control effect.

SMILES | IL1B secr inh | Gal4-VP16 FLuc | TDP1 cell noCPT | RORg inh | TDP1 cell CPT | LDHA inh
O=C1CN=C(c2ccccc2)c2cc(Cl)ccc2N1CC1CC1 | . | 2% | 24µM* | 26% | ? | .
COc1ccc([N+](=O)[O-])cc1N=Cc1c(O)n(CCc2ccccc2)c(=O)n(C(C)C)c1=O | 0 | -15% | 16µM* | ? | ? | -2
c1ccc2sc(C3(N4CCCC4)CCCCC3)cc2c1 | . | . | 21µM* | . | ? | .
CCn1c(C)c(C(=O)NCc2ccccc2)c2cc(OC)ccc21 | . | . | . | . | . | 12
COc1cc2c(c(OC)c1O)-c1ccc(OC)c(=O)cc1C(NC(=O)C(F)(F)F)CC2 (stereo unspecified) | 32 | . | 0.16µM* | . | 0.1µM* | 4
CN(C(=O)Cc1ccc(Cl)c(Cl)c1)[C@H](CN1CCCC1)c1ccccc1 | . | 2% | 12µM* | -24% | 15µM* | .
CC(Oc1ccc(Br)cc1)C(=O)N(Cc1nc(-c2ccccc2)no1)C(C)C (stereo unspecified) | . | . | ? | . | ? | 1
COC(=O)C1=C(c2cccc3c2S(=O)(=O)c2ccccc2-3)C[C@@H]2CC[C@H]1N2C(=O)N1CCc2cc(OC)c(OC)cc2C1 | -17 | . | 21µM* | . | 21µM* | -5
O=Nc1c(-c2ccccc2)n(O)[n+]([O-])c1-c1ccccc1 | -2 | . | 21µM* | . | ? | 6
CCOc1ccc(CC(=O)Nc2ccc3c(c2)N(C)C(=O)c2ccccc2S3)cc1OCC | . | . | ? | . | ? | 0
O=C(NCc1ccc(Cl)cc1)C1CCN(C(=O)c2cnn(-c3ccccc3)c2-n2cccc2)CC1 | . | . | 10µM* | . | 15µM* | -1
Cc1cccc(N2C(=O)NC(=O)/C(=C\c3cnc(-c4ccccc4)nc3)C2=O)c1 | 23 | -23% | ? | 20% | ? | -12
COC(=O)C1=C(c2ccc3ccccc3c2)C[C@@H]2CC[C@H]1N2C(=O)NC1Cc2ccccc2C1 | -7 | . | ? | . | ? | -1
CCCCCCC(=O)N/N=C/c1c(O)n(CCc2ccccc2)c(=O)[nH]c1=O | 9 | -2% | 18µM* | -45% | ? | -3
CN(C(=O)CCl)C1CCCCC1 | . | . | . | . | . | 1
CN1C2CCCC1CC(=O)C2 | . | 3% | . | 11% | . | .
O=c1c2ccccc2nc(-c2ccoc2)n1-c1ccccc1Cl | -17 | 9% | 16µM* | 2% | 21µM* | 1
C[C@@H]1CCCCO[C@H](CN(C)Cc2ccccc2)[C@@H](C)CN([C@H](C)CO)C(=O)c2cc(NC(=O)c3ccccc3)ccc2O1 | -17 | . | 18µM* | . | ? | -10
COc1ccc(C(=O)Nc2ccccc2-c2nnn(CC(=O)Nc3ccc4c(c3)OCCO4)n2)cc1 | -4 | -12%[0.365 µM] | ? | -18% | ? | -1
CN1CCc2nc(SCc3ccccc3Br)c(C#N)cc2C1 | -17 | 5% | 18µM* | 4% | ? | 3
C[S@@](=O)CCCCN=C=S | . | -11% | . | 3.2µM* | . | .
CC1(Cc2ccc(C(F)(F)F)nc2)C(=O)Nc2cc(-c3ccccc3Cl)ccc21 (stereo unspecified) | . | . | ? | . | 16µM* | -7
COc1ccc(NC(=O)Nc2ccc3c(c2)C(=O)N([C@H](C)CO)C[C@H](C)[C@@H](CN(C)S(=O)(=O)c2ccc(OC)cc2)O3)cc1 | 21 | . | ? | . | ? | -2
ClCBr | . | -13% | . | -18% | . | .
O=C(N/N=C/c1c(O)n(Cc2ccc(F)cc2)c(=O)[nH]c1=O)c1ccccc1O | 35 | ? | ? | ? | 13µM* | -16
SMILES | IL1B secr inh | Gal4-VP16 FLuc | TDP1 cell noCPT | RORg inh | TDP1 cell CPT | LDHA inh
Cc1csc(NC(=O)C(Cl)c2ccccc2)n1 (stereo unspecified) (tested in a mixture with another compound) | -21 | . | ? | . | ? | -7
O=C(c1ccc(CNS(=O)(=O)c2ccc(Br)cc2)cc1)N1CCC2(CC1)OCCO2 | 25 | -6% | 9.2µM* | 30% | ? | 0
COC(=O)C1=C(c2cccc(OCc3ccccc3)c2)C[C@@H]2CC[C@H]1N2C(=O)NCCN1CCOCC1 | -13 | . | ? | . | 16µM* | -1
COC(=O)[C@]12C(=O)C(C)=C(O)[C@@]1(C)C(C)=CC1[C@@]34CC[C@@H](OC(C)=O)C(C)(C)C3C(C[C@]12C)OC4=O (stereo partly specified) | 1 | -5% | -8% | ? | 1% | -1
O=C(O)CC[n+]1ccc(-c2cc[n+](CCC(=O)O)cc2)cc1 | . | . | . | . | . | 10
Cc1cc(C(=O)Nc2ccc(CC(=O)O)cc2)c(C)o1 | -9 | ? | -3% | 11µM* | 0% | -4
C[C@@]12CC[C@H]3[C@@H](CC[C@@H]4C[C@H]5S[C@H]5C[C@]43C)[C@H]1CC[C@H]2O | . | -11%[17 µM] | . | 0%[2.98 µM] | . | .
C=C(C)CN1CCN(Cc2ccc(OC)cc2)CC1 | . | . | . | . | . | -8
CCN(CC)S(=O)(=O)c1ccc(NN=C(C#N)C#N)cc1 | -81* | ? | ? | 2% | ? | -12
CCCCOC1NC(=O)NC(=O)C1(F)C(=O)OCC (stereo unspecified) | 24 | . | ? | . | ? | -3
CC(N)Cc1c[nH]c2ccccc12 (stereo unspecified) | . | . | . | . | . | 0
CCOc1ccc(N(CC)S(=O)(=O)c2ccc3c(c2)oc(=O)n3C)cc1 | 18 | 8% | -28% | ? | ? | 0
COc1cc(/C=C/C(=O)c2c(O)n(CCc3ccccc3)c(=O)[nH]c2=O)ccc1O | -99* | ? | 10µM* | -39% | 13µM* | 3
CC(=O)C1=C(O)C2C3c4c[nH]c5cccc(c45)CC3C(C)(C)N2C1=O (stereo unspecified) | . | -24% | 7.3µM* | -29% | 10µM* | .
CCc1ccc(NC(=O)c2ccc(F)c(S(=O)(=O)N3CCc4ccccc4C3)c2)cc1 | . | . | 21µM* | . | ? | -3
